The values that follow come from PubChem BioAssay AID1851 (National Center for Advancing Translational Sciences (NCATS), 2009).

One may read the AC50 as the midpoint of the concentration-response curve, whichever way the signal moves.

The whole screen tested about 16,000 compounds, of which about 4,000 (25%) were called active. Roughly 26% stayed inconclusive and do not appear here. Only a sample is shown. Unmarked numbers belong to inactive results. Calls follow the shape of the dose curve; as a rule, active = well fitted curve in the direction sought with a large enough effect; inconclusive = small, poorly fitted or top-dose-only effect, or effect the other way; inactive = no such curve, though single readings can be large or run the other way. Numbered stars: 1 amine (or outer) side, 2 acyl side, 3 side chain; on linkers, the order of the positions; unused ones are H or OH. Bridge positions count the residues as written; N and C are the ends. Square brackets hold non-standard residues; d marks the D form. Peptide text beside a SMILES is read from it. I, II: the chains in the order shown. Actinocin(9to1) = Cc1c2oc3c(C)ccc(C(=O)[*:1])c3nc-2c(C(=O)[*:2])c(N)c1=O; aThr = C[C@H](O)[C@H](N)C(=O)O; NMeV = CN[C@H](C(=O)O)C(C)C; Sar = CNCC(=O)O
% is scaled to controls: 0 for no effect and ±100 for the full control effect.

For the assay, the target named is Cytochrome P450 2C9 (Homo sapiens) (UniProt P11712). In words: Cytochrome panel assay with activity outcomes. The note with it: recombinant CYP, pro-luciferin dealkylation, luminescence, p450-cyp2c9; series mostly up to 57.1 µM.
Sequence of Cytochrome P450 2C9 (Homo sapiens) (P11712 whole entry, looked up): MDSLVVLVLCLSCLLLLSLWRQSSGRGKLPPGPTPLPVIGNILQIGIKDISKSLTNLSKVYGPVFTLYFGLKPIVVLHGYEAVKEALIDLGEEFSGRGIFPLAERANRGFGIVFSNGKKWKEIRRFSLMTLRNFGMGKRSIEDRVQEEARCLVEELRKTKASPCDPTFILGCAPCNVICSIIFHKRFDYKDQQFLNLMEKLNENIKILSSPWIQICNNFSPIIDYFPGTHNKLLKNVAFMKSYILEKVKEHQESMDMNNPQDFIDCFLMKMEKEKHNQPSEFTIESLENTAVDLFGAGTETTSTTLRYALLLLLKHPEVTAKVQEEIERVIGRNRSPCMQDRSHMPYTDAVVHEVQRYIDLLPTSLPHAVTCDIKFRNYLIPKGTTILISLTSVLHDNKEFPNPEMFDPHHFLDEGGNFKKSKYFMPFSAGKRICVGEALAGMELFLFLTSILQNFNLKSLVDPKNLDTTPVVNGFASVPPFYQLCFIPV
For `COc1ccc(-c2nnc(-c3cccnc3)o2)cc1`, the AC50 entry is “inactive”. For the compound `Cc1nc2cnc(N3CCN(C)CC3)nc2n(C)c1=O`, the AC50 entry is “inactive”. `Cc1ncc2c(c1O)COP(=O)(O)OC2`: the AC50 entry is “inactive”. Consider `COc1cccc(-c2nc(NCCc3c[nH]c4ccc(OC)cc34)c3ccccc3n2)c1`, for which the AC50 is 0.794 µM (active).

As for `O=C(O)c1cc2cc(Cc3cccnc3)ccc2o1`, the AC50 entry is “inactive”. Same read-out and setting: then `CCOC(=O)c1sc(NC(C)=O)nc1-c1ccccc1`, with 31.6 µM (active); and `Cc1nc2cnc(Oc3ccccc3)nc2n(C)c1=O`, with “inactive”; and `O=C(Nc1nnc(C2CC2)s1)c1cc(S(=O)(=O)N2CCN(c3ccccc3)CC2)ccc1Cl`, with 7.08 µM (active). Consider `CC(=O)OC[C@@H]1O[C@H](C/C=N\O[C@@H](C)CN2CCCCc3nc(C)c(C)cc32)C=C[C@@H]1OC(C)=O`, for which the activity, negative = inhibition was 10.2% [at 11.4 µM].

As to `C=CCN=C1CC(C)(C)CC(=O)/C1=C(/O)CCC(=O)OC`, the AC50 result was “inactive”. Regarding `c1ccc(-c2ccc(C3=Nn4c(Cn5nnc6ccccc65)nnc4SC3)cc2)cc1`, the AC50 was 12.6 µM (active).

Take `COC(=O)[C@@]1(Cc2ccccc2)[C@H]2c3cc(C(=O)N4CCCC4)n(Cc4ccc(C(F)(F)F)nc4)c3C[C@H]2CN1C(=O)c1ccccc1`: the half-maximal activity concentration (AC50) is 5.01 µM (active). For `Cc1ccc(S(=O)(=O)CCC(=O)Nc2nc3c(s2)CCCC3)cc1`, the AC50 is 1.12 µM (active). In the case of `N#Cc1cccc(NC(=O)N2CC[C@@]3(CCCN(C(=O)c4ccncc4)C3)C2)c1`, the AC50 result is “inactive”.

For `Cc1ccc(NC2=NC(c3ccccc3)n3c(nc(C)cc3=O)N2)c(C)c1` (stereo not given), the half-maximal activity concentration (AC50) was 35.5 µM (active). In the case of `COc1ccc(Br)c2c1C[C@H](C(=O)O)CC2`, the activity, negative = inhibition is -27.4% [at 11.4 µM]. As to `COc1ccc(N2CCN(CCNC(=O)c3c(C)cc(=O)oc3C)CC2)cc1`, the AC50 entry is “inactive”. As to `CCOc1cccc(C2C(C(=O)c3ccc(C)o3)=C(O)C(=O)N2Cc2ccncc2)c1` (stereo not given), the AC50 was 12.6 µM (active). On to `C=CCNC(=O)CC(=O)N/N=C/c1cccc(Br)c1`, for which the AC50 result is “inactive”.

Turning to `OC[C@H](S)CS`, the activity, negative = inhibition was -14.4% [at 11.4 µM]. `CN(C)C(=O)c1ccc(-c2ccc3ncnc(Nc4ccccc4)c3c2)cc1`: the activity, negative = inhibition was 15.4% [at 2.29 µM]. Turning to `CNc1cc(CSC)nc(SCc2ccc(Cl)c(Cl)c2)n1`, the AC50 was 8.91 µM (active). Regarding `O[C@@](CCN1CCCCC1)(c1ccccc1)C1CCCCC1`, the AC50 entry is “inactive”. Same read-out and setting: then `COc1ccccc1CNc1nc(-c2cccnc2)nc2ccccc12`, with 1 µM (active). As for `O=C(O)[C@@H]1[C@@H]2C[C@H]3c4[nH]c5ccccc5c4CCN3C[C@@H]2CC[C@@H]1O`, the AC50 result is “inactive”. Take `CCCCCOc1ccc(OC(=O)c2ccncc2)cc1`: the half-maximal activity concentration (AC50) was 2.82 µM (active). Regarding `COCC(=O)N1CCC2(CC1)CN(C(=O)Nc1ccccc1)C2`, the AC50 is 1.58 µM (active). For `CCCCCN1CC(O)=C(c2nc(-c3ccc(Cl)cc3)cs2)C1=N`, the AC50 was 0.631 µM (active). On the same count and under the same terms, then `N=C(C[C@@H](O)COc1ccccc1-c1ccccc1)N1CCCCC1`, with “inactive”; and `Cc1ccc(C(C2C(=O)CC(C)(C)CC2=O)C2C(=O)CC(C)(C)CC2=O)s1`, with 28.2 µM (active). Same read-out and setting: then `COc1ccc(/C=N/NC(=O)c2cc(-c3ccc(C)cc3C)nc3ccccc23)cc1COC(C)=O`, with 0.794 µM (active); and `O=C(c1csnn1)N1CCC2(CC1)CN(c1ccccn1)C2`, with “inactive”; and `O=C(NCCNC[C@@H](O)COc1ccc(O)cc1)N1CCOCC1`, with “inactive”. `COCCCNC(=O)C1C2C=CC3(CN(Cc4ccc(C)cc4)C(=O)C13)O2` (stereo not given): the AC50 entry is “inactive”. On to `O=C(Nc1cccc2nsnc12)c1ccc(-c2cccc(Cl)c2)o1`, for which the AC50 result is “inactive”. For the compound `CC(=O)Nc1nnc(S(N)(=O)=O)s1`, the activity, negative = inhibition was -15.9% [at 25.6 µM].

Consider `O=C1NC(=O)C(c2ccccc2[N+](=O)[O-])=C1Nc1ccc(O)c(Cl)c1`, for which the AC50 result is “inactive”. Regarding `[N-]=[N+]=NC[C@@H]1O[C@@H](n2cnc3c(N)ncnc32)[C@@H]2O[C@@H]21`, the activity, negative = inhibition is 2.07% [at 11.4 µM].

Take `CNC(=O)Oc1ccc2c(c1)[C@@]1(C)CCN(C)[C@@H]1N2C`: the AC50 result is “inactive”. Regarding `CN1CCc2[nH]nc(-c3n[nH]c4c3CN(C)CC4)c2C1`, the activity, negative = inhibition was 3.89% [at 11.4 µM].

Regarding `CCOC(=O)C1=C(N)Oc2ccc(Br)cc2[C@@H]1[C@@H](C#N)C(=O)OCC`, the AC50 entry is “inactive”.

With `CCOC(=O)CSc1ncc(OC)c(Sc2ccc(Cl)cc2)n1`, the AC50 was 0.891 µM (active). Consider `N#Cc1ccc(-c2ccccc2)nc1SCC(=O)c1cccc(Cl)c1`, for which the AC50 is 2 µM (active). As for `O=C(Nc1ccc([N+](=O)[O-])cc1Cl)c1cc(Cl)ccc1O`, the AC50 is 0.631 µM (active). With `COCCNC(=O)COc1ccc(Oc2ccccc2)cc1`, the AC50 is 0.316 µM (active). For `Cc1cc(C(C)(C)CC(C)(C)C)ccc1OCCOCC[N+](C)(C)Cc1ccccc1`, the AC50 result was “inactive”. As for `Cc1c(Cl)cccc1NC(=O)CC1NCCNC1=O` (stereo not given), the AC50 entry is “inactive”. With `Cc1ccc(C(=O)NNC(=O)C2CCCN(c3ncccn3)C2)cc1` (stereo not given), the AC50 entry was “inactive”. In the case of `C[N+](C)(C)CC[N+]1(C)Cc2c(Cl)c(Cl)c(Cl)c(Cl)c2C1`, the AC50 entry is “inactive”. `CCSC(N)=Nc1ccc(C(F)(F)F)cc1`: the AC50 result was “inactive”. In the case of `O=c1[nH]c2cc(Br)cnc2nc1/C=C(\O)c1ccc(F)cc1`, the AC50 entry was “inactive”. On the same count and under the same terms, the same measure for `O=C(N/N=C\c1ccc(Sc2ccccn2)o1)c1cccc(Br)c1`: 2.24 µM (active). As for `CCOC(=O)N/N=C1/C[C@@H](O)[C@@H](O)[C@@H]2[C@@H]3C(=O)N(Cc4ccccc4)C(=O)[C@H]3CC[C@@H]12`, the activity, negative = inhibition was 23.5% [at 11.4 µM]. `COc1ccc(N(CC(=O)O)N=O)cc1`: the activity, negative = inhibition was -1.12% [at 11.4 µM].

Turning to `CCOC(=O)c1cc(C(=O)OCC)cc(-n2cc(O)c(C(=O)OCC)n2)c1`, the AC50 result is “inactive”. Consider `Cc1c2oc3c(C)ccc(C(=O)N[C@@H]4C(=O)N[C@@H](C(C)C)C(=O)N5CCC[C@@H]5C(=O)N(C)CC(=O)N(C)[C@@H](C(C)C)C(=O)O[C@H]4C)c3nc-2c(C(=O)N[C@@H]2C(=O)N[C@@H](C(C)C)C(=O)N3CCC[C@@H]3C(=O)N(C)CC(=O)N(C)[C@@H](C(C)C)C(=O)O[C@H]2C)c(N)c1=O` (I: [aThr]V[dP][Sar][NMeV] / II: [aThr]V[dP][Sar][NMeV]; ester I:1-I:C, II:1-II:C; linker I:N-II:N via Actinocin(9to1)), for which the AC50 result was “inactive”. For `COc1cccc(NC(=S)N(CCc2nc3cc(C)c(C)cc3[nH]2)Cc2cccnc2)c1`, the AC50 was 5.01 µM (active). Turning to `c1ccc(-n2ncc3c(NCCCN4CCOCC4)ncnc32)cc1`, the AC50 entry was “inactive”.

For `COCCNc1ncnc2ccc(-c3ccc(C(=O)N(C)C)cc3)cc12`, the activity, negative = inhibition is -1.35% [at 2.29 µM].

Regarding `Cc1noc(C)c1-c1ccc2ncnc(N3CCN(C)CC3)c2c1`, the activity, negative = inhibition is -6.38% [at 2.29 µM]. Consider `COc1ccccc1CCn1c(=O)c(-c2ccccc2)nc2cncnc21`, for which the AC50 is 5.01 µM (active).

For `CC(=O)N[C@H](c1ccccc1)[C@@]1(C)C[C@@H]1[C@@H](C)C(=O)Nc1ccc2ccccc2c1`, the AC50 was 10 µM (active). `CC[C@]1(O)C[C@H]2CN(CCc3c([nH]c4ccccc34)[C@](C(=O)OC)(c3cc4c(cc3OC)N(C=O)[C@H]3[C@@](O)(C(=O)OC)[C@H](OC(C)=O)[C@@]5(CC)C=CCN6CC[C@]43[C@H]65)C2)C1`: the AC50 result is “inactive”.

Take `c1ccc2c(NC3CC3)nc(-c3ccoc3)nc2c1`: the activity, negative = inhibition was -17.7% [at 2.29 µM]. With `CC(=O)N1CCC2(CCN(Cc3ccccc3)CC2)CC1`, the AC50 entry is “inactive”. For `O=C(Nc1ccccc1)N1CC2(CCN(C(=O)c3ccco3)CC2)C1`, the AC50 entry was “inactive”.

Take `Cc1ccc(-c2cc(C(=O)NN=C3CCCC3)c3ccccc3n2)cc1`: the AC50 is 12.6 µM (active).

In the case of `Cc1ccc(NS(=O)(=O)c2ccc(OCC(=O)Nc3cccc([N+](=O)[O-])c3)c(C)c2)cc1`, the AC50 is 1.26 µM (active). As to `CN(C)c1ncnc2ccc(-c3ccoc3)cc12`, the activity, negative = inhibition is -6.22% [at 2.29 µM]. As to `Clc1ccc2[nH]cc(-c3nnnn3-c3ccccc3)c2c1`, the AC50 was 5.01 µM (active). The same measure, in the same setting: then `COc1cc(/C=C(/NC(=O)c2ccccc2Cl)C(=O)O)cc(OC)c1OC`, with “inactive”.

For the compound `O=C(CN1CCN(c2ccc(Cl)cc2)CC1)Nc1cccc(F)c1`, the AC50 was 2.82 µM (active).

Turning to `C=CCSc1ccsc1C(=O)O`, the AC50 result was “inactive”. Take `CC(C)n1nnnc1-c1cc(Cl)cc(Cl)c1`: the AC50 result is “inactive”. With `CC/C=C\CC[C@H](O)C1=CCCCC1=O`, the activity, negative = inhibition was -1.13% [at 11.4 µM]. As for `O=[N+]([O-])c1ccc(N2CCN(Cc3ccccc3)CC2)c(S(=O)(=O)N2CCOCC2)c1`, the AC50 is 17.8 µM (active). For the compound `CCCN=Cc1c(CCC)[nH]n(-c2nc3ccccc3s2)c1=O`, the AC50 is 10 µM (active). Turning to `C[C@@]12C(=O)OC(=O)[C@@]1(C)[C@@H]1CC[C@@H]2O1`, the AC50 entry was “inactive”. As for `O=C(Cn1c(C(F)(F)F)nc2ccccc21)c1ccccc1`, the AC50 is 10 µM (active). For `Clc1ccc(C(c2nnnn2C2CCCC2)N2CCN(Cc3ccncc3)CC2)cc1` (stereo not given), the AC50 was 1.12 µM (active). Consider `Cc1ccc(N=C/C(C(=O)C(F)(F)F)=C(\O)c2cccs2)cc1`, for which the AC50 was 3.55 µM (active). `Cc1cc(SCC(=O)c2ccc(Br)cc2)cc(C)[o+]1`: the AC50 is 2.51 µM (active). The same measure, in the same setting: then `C[N+](C)(C)CCOC(N)=O`, with “inactive”. In the case of `Fc1cccc(NC(=S)NCCCN2CCOCC2)c1`, the AC50 result is “inactive”. In the case of `CCCS(=O)(=O)N1CCCC(C(=O)NCCCOC(C)C)C1` (stereo not given), the AC50 result is “inactive”. The same measure, in the same setting: the same measure for `CCNc1ncc2nc(C)c(=O)n(C3CC3)c2n1`: “inactive”. `C[C@]1(O)CC[C@H]2[C@H]3CC=C4N5CCN=C5CC[C@@]4(C)[C@H]3CC[C@@]21C`: the activity, negative = inhibition was -4.16% [at 11.4 µM]. For the compound `Cc1ccccc1C1C(C#N)=C2N=C(N)c3c(sc4c3CCCCC4)N2C2=C1C(=O)CC(C)(C)C2` (stereo not given), the AC50 is 3.55 µM (active). Same read-out and setting: the same measure for `O=C(NCC1CCCO1)C(c1cccnc1)N(C(=O)Cc1cccs1)c1cccnc1` (stereo not given): “inactive”. In the case of `CCOC(=O)C1C(=O)C=C(c2ccc(NS(C)(=O)=O)cc2)CC1c1ccco1` (stereo not given), the AC50 is 4.47 µM (active).
